Test results reported in PubChem BioAssay (NCI).
Where “and” joins values, the source holds several entries; their conditions need not be identical. Identical values can stand only once. The panel holds about 83,000 compounds, 20% with a hit somewhere; the sample as a whole holds those more often.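 For each line, cells grew in 96-well plates with the test compound present at a single concentration for 48 hours.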 Calls of active or inactive are those of the source. The calls were made as follows: active = growth percent below 10; inactive = the rest.

Tested on: MDA-MB-468 breast
Experiment: NCI-60 one-dose screen, 48 h (100 = growth as untreated, 0 = no growth, -100 = all killed)
Settings: 10 µM unless noted

| SMILES | growth |
| --- | --- |
| CNC(=O)c1cc(Oc2ccc(NC(=O)Nc3ccc(Cl)c(C(F)(F)F)c3)cc2)ccn1 | -12.8% (active) and 20.5% (inactive) |
| Cc1c(C)c2c(c(C)c1OCC(=O)O)CC[C@@](C)(CCC[C@@H](C)CCC[C@@H](C)CCCC(C)C)O2 | 0.25% [50 µM] (active) |
| CCCCCCCCCCCCCCCC(=O)OC[C@@]1(O)C[C@@]23CC[C@@H]4C(C)(C)CCC[C@@]4(C)[C@@H]2CC[C@H]1C3 | 103% (inactive) |
| CC(C)CCOC(=O)c1ccccc1 | 115% (inactive) |
| Cc1ccc(CSC2=C(Cl)CN(c3ccc(Cl)cc3)C2=O)cc1 | 83.4% (inactive) |
| COc1cc(Cn2cc3c(c2)-c2onc(CN4CCOCC4)c2CC3)cc(OC)c1OC | 81.5% (inactive) |
| O=C(O)c1cn(C2CC2)c2cc(N3CCN(C(=O)N(c4ccccc4)c4nc(-c5ccccc5)cs4)CC3)c(F)cc2c1=O | -0.856% (active) |
| COC(=O)[C@]12CC[C@@H](C)[C@H](C)[C@@H]1C1=CC[C@@H]3[C@@]4(C)C[C@@H](OC(=O)/C=C/c5ccccc5)[C@H](O)[C@@](C)(CO)[C@@H]4[C@H](O)C[C@@]3(C)[C@]1(C)CC2 | -19.2% (active) |
| N=C(N)c1ccc(S(N)(=O)=O)cc1 | 96.8% (inactive) |
| Cn1cc(-c2cc3ncnc(Nc4ccc(CC(=O)Nc5cc(C(C)(C)C)on5)cc4)c3s2)cn1 | 31.5% (inactive) |
| O=C(O)c1cn(-c2ccccc2)nc1-c1ccc(O)cc1 | 98.3% (inactive) |
| O=S(=O)(NCCCNc1nccc(-c2c(-c3ccc(F)c(O)c3)nc3occn23)n1)c1ccccc1 | 94.8% (inactive) |
